# According to PubChem BioAssay (NCATS):
# Results filed as inconclusive are left out. The source made the active and inactive calls. Unless noted, the call rests on the fitted dose curve; in most records, active means well fitted curve in the direction sought with a large enough effect; inconclusive means small, poorly fitted or top-dose-only effect, or another doubt; inactive means no such curve, though single readings can be large; an effect the other way counts as inactive or inconclusive.
# Tests used:
# [1] = biological target: Glucocorticoid receptor (Homo sapiens) (UniProt P04150); experiment: qHTS assay for small molecule agonists of glucocorticoid receptor signaling (AID 588532; active means well fitted curve in the direction sought with a large enough effect in the signal ratio, with a control signal flat; the % refers to the signal ratio;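 further: 100% = dexamethasone at 0.1 µM and 0% = DMSO only wells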); details: HeLa MMTV-bla, beta-lactamase ratio, agonist, 18 h; stronger effect = higher value; percent of dexamethasone control, DMSO zero
# Chain of Glucocorticoid receptor (Homo sapiens) (P04150 whole entry, looked up): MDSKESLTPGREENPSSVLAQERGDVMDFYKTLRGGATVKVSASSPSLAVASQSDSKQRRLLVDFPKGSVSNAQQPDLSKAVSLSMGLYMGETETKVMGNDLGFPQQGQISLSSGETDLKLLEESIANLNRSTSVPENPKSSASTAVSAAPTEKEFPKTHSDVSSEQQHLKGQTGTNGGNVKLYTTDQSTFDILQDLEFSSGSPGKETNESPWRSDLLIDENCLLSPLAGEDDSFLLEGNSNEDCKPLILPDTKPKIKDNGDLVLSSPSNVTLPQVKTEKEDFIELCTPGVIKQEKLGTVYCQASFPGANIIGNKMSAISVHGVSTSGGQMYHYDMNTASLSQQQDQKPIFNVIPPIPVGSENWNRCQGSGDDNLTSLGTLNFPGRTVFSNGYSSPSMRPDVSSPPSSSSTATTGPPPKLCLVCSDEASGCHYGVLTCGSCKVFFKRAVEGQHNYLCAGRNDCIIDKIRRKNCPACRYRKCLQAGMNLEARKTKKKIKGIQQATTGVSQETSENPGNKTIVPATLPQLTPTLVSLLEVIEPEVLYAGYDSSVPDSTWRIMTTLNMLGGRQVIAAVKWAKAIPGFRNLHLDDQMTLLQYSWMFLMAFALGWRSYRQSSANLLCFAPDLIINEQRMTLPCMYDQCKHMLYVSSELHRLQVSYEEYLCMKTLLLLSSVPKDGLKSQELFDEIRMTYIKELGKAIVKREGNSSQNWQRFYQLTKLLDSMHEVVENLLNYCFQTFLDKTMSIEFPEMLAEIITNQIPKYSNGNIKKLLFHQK
# Procedure, shortened: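 MMTV-bla HeLa, beta-lactamase reporter; medium with 1% charcoal/dextran-stripped FBS; cpds up to 92 uM, 18 h, 37 C; CCF4 readout 460/530 nm; Hill fit → EC50, efficacy vs 0.1 uM dexamethasone = 100%.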
# [2] = biological target: Peroxisome proliferator-activated receptor gamma (Homo sapiens) (UniProt P37231); experiment: qHTS assay for small molecule agonists of peroxisome proliferator-activated receptor gamma signaling (AID 588536; active means well fitted curve in the direction sought with a large enough effect in the signal ratio, with a control signal flat, not every such curve was filed as active; the % refers to the signal ratio;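 further: 0% = DMSO basal wells and 100% = rosiglitazone at 2 µM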); details: HEK293 PPARg-UAS-bla, beta-lactamase ratio, 16 h, percent of rosiglitazone response, DMSO as zero; series mostly up to 76.7 µM
# Chain of Peroxisome proliferator-activated receptor gamma (Homo sapiens) (P37231 whole entry, looked up): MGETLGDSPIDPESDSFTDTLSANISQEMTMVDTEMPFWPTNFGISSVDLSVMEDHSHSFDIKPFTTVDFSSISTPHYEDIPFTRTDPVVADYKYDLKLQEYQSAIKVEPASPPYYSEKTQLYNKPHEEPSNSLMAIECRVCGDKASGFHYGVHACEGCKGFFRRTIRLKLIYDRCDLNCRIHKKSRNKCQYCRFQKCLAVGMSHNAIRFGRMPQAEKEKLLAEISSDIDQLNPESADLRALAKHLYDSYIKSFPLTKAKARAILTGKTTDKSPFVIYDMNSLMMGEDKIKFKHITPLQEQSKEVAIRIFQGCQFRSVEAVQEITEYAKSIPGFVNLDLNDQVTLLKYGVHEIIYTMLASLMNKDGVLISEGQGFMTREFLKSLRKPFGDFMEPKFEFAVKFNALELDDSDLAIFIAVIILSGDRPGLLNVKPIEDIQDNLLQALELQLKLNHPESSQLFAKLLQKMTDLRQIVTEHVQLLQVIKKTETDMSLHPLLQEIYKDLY
# Procedure, shortened: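 GeneBLAzer PPAR-gamma-UAS-bla HEK293 cells in 1% charcoal/dextran-treated FBS medium were treated 16 h at 37 C with compounds. Beta-lactamase activity was read by CCF4 ratio (460/530 nm). Response was normalized to 2 uM rosiglitazone (100%) and DMSO, then Hill-fitted for EC50 and efficacy.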
# [3] = qHTS assay for small molecule agonists of retinoid X receptor alpha signaling (AID 588544; calls by dose curve;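 on activation: 0% = DMSO basal wells and 100% = reference agonist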); details: HEK293T RXRa-UAS-bla, beta-lactamase reporter, 18 h; 530 nm emission
# [4] = biological target: Retinoic acid receptor RXR-alpha (Homo sapiens) (UniProt P19793); experiment: as above; details: HEK293T RXRa-UAS-bla, beta-lactamase reporter, 18 h; series mostly up to 76.7 µM
# Chain of Retinoic acid receptor RXR-alpha (Homo sapiens) (P19793 whole entry, looked up): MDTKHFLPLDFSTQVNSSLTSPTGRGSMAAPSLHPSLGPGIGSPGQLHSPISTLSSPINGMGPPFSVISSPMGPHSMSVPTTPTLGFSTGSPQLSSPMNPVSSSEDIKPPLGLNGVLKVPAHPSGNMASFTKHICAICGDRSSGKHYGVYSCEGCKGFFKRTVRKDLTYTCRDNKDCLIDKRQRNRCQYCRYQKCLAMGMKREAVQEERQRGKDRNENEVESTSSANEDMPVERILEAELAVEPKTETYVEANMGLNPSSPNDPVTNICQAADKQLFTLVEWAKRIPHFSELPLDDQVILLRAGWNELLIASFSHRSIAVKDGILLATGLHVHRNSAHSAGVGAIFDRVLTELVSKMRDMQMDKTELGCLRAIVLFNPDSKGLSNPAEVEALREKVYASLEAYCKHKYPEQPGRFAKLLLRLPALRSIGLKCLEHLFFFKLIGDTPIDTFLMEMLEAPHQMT
# [5] = biological target: Thyroid hormone receptor beta (Homo sapiens) (UniProt P10828); experiment: qHTS assay for small molecule agonists of thyroid hormone receptor beta signaling (AID 588545; calls by dose curve); details: TR-UAS-bla GripTite HEK 293, beta-lactamase ratio, agonist mode, 18 h; series mostly up to 76.7 µM
# Chain of Thyroid hormone receptor beta (Homo sapiens) (P10828 whole entry, looked up): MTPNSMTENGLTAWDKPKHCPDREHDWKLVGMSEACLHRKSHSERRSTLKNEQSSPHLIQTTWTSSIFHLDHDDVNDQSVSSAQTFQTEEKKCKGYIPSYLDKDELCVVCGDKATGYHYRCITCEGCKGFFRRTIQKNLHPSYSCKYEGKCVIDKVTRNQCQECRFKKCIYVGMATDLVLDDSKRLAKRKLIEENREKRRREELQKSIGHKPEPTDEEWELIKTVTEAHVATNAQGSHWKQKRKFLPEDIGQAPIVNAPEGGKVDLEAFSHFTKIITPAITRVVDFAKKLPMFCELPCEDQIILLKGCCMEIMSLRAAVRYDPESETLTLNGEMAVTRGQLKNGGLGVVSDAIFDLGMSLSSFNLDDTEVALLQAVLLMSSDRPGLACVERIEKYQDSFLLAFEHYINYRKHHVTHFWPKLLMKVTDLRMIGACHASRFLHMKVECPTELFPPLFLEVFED
# Procedure, shortened: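 In this cell-based screen, titrated compounds act on HEK 293 cells held in medium with 2% charcoal/dextran FBS, NEAA and pyruvate for 18 hrs at 37 C. Responses are expressed relative to T3 (10 nM) as 100% and basal DMSO as 0%.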
# [6] = qHTS assay for small molecule antagonists of retinoid X receptor alpha signaling (AID 588546; active means well fitted inhibition curve with a large enough effect in the signal ratio, with a control signal flat, not every such curve was filed as active; the % refers to the signal ratio;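 further: cells stimulated with 9-cis-retinoic acid as agonist; on the % scale 0 is the no-effect control and ±100 the full control effect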); details: HEK293T RXRa-UAS-bla, beta-lactamase ratio, antagonist mode; measured here: W530 green channel, cytotoxicity proxy
# Procedure, shortened: (§1)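 Beta-lactamase reporter inhibition, read as CCF4 fluorescence ratio (ex 405, em 460/530 nm) after 2 h at RT. HEK293T UAS-bla cells, 2500/well, were stimulated with 9-cis-RA at 500 or 100 nM final alongside test compound for 18 h at 37 C.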
# [7] = biological target: Retinoic acid receptor RXR-alpha (Homo sapiens) (UniProt P19793); experiment: as above; details: HEK293T RXRa-UAS-bla, beta-lactamase ratio, antagonist mode
# Procedure, shortened: as §1
# [8] = biological target: Thyroid hormone receptor beta (Homo sapiens) (UniProt P10828); experiment: qHTS assay for small molecule antagonists of thyroid hormone receptor beta signaling (AID 588547; active means well fitted inhibition curve with a large enough effect in the signal ratio, with a control signal flat, not every such curve was filed as active; the % refers to the signal ratio;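 further: cells stimulated with 0.4 nM T3 agonist during compound exposure; on the % scale 0 is the no-effect control and ±100 the full control effect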); details: TR-UAS-bla HEK293, beta-lactamase ratio, antagonist mode, 18 h
# Procedure, shortened: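 TR-UAS-bla GripTite HEK293 cells in 2% charcoal/dextran FBS medium were preincubated 4 h at 37 C, given compound (0.59 nM to 92 uM) plus 0.4 nM T3 (final) for 18 h, then CCF4 for 2 h at RT; Hill fit gave IC50.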
# [9] = qHTS assay for small molecule activators of the p53 signaling pathway (AID 651743; active means well fitted activation curve with a large enough effect in the signal ratio, not every such curve was filed as active; the % refers to the signal ratio; further: % of control where 0% means no effect); details: HCT-116 p53RE-bla, beta-lactamase FRET ratio, 16 h; activation: stronger effect = higher value
# Procedure, shortened: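 p53RE-bla HCT-116 cells with a stably integrated beta-lactamase reporter under p53 response elements were plated, rested 5 hours at 37 C/5% CO2, then exposed to compounds in DMSO for 16 hours at 37 C. LiveBLAzer B/G FRET substrate was read after 2 hours at room temperature.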
# [10] = qHTS assay for small molecule activators of the nuclear factor-kappa B (NF-kB) signaling pathway (AID 651749; active means well fitted activation curve with a large enough effect in the signal ratio; the % refers to the signal ratio; further: % of control where 0% means no effect); details: NF-kB-bla ME-180 cells, beta-lactamase FRET ratio, 16 h; activation: stronger effect = higher value
# Procedure, shortened: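 ME-180 cells stably carrying a beta-lactamase reporter under an NF-kB response element were exposed to compound or DMSO vehicle for 16 hr at 37C, 5% CO2. Pathway activation was read by FRET, since reporter expression disrupts FRET.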
# [11] = qHTS assay for environmental chemicals that activate the Aryl hydrocarbon Receptor (AhR) signaling pathway (AID 651777); details: 1A2-DRE human hepatoma cells, luciferase, 24 h; activation: stronger effect = higher value; further: nearly all actives have a fitted effect of over 15% in size; further: potency means the concentration at half of the fitted maximal effect; on activation: % of control where 0% means no effect
# Procedure, shortened: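 Human hepatoma 1A2-DRE cells stably carrying a DRE/CYP1A2 promoter–luciferase reporter, 1,200 cells/well, exposed to compound 24 hr at 37 C. Luciferase read by One-Glo luminescence after 30 min at room temperature; increased signal marks AhR activation.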
# [12] = biological target: Peroxisome proliferator-activated receptor alpha (Homo sapiens) (UniProt Q07869); experiment: qHTS assay for small molecule agonists of the peroxisome proliferator-activated receptor alpha (PPARalpha) signaling pathway (AID 651778); details: PathHunter PPARalpha complementation, chemiluminescence, 6 h; max response: stronger effect = higher value; further: % of control where 0% means no effect
# Chain of Peroxisome proliferator-activated receptor alpha (Homo sapiens) (Q07869 whole entry, looked up): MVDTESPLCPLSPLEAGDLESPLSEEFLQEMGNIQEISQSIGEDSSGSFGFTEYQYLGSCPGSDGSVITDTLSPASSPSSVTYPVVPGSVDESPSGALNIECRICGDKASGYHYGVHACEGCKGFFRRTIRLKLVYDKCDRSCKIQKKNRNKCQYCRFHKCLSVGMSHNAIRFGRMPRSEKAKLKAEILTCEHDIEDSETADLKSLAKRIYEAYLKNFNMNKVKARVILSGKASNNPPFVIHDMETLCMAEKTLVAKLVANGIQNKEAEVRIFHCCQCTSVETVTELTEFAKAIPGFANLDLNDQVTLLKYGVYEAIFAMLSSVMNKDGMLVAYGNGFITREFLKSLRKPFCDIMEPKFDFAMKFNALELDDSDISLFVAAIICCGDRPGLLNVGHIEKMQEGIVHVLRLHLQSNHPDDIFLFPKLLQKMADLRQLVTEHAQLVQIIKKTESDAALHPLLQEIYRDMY
# Procedure, shortened: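 Cells plated at 2,000/well and held overnight at 37 C, 5% CO2, then compound added by pin tool for 6 hr; after PathHunter detection reagent and 60 min at room temperature, chemiluminescence from enzyme complementation was read.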
# [13] = qHTS assay for small molecule agonists of the antioxidant response element (ARE) signaling pathway measured by Nrf2-dependant transcriptional activity (AID 720636; active means well fitted curve in the direction sought with a large enough effect in the repeat runs; an effect the other way counts as inactive or inconclusive; further: % of control where 0% means no effect); details: ARE-luc HepG2, Nrf2 luciferase reporter, 16 h; series mostly up to 92.4 µM
# Procedure, shortened: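 ARE-luc HepG2 cells carrying an Nrf2-responsive luciferase reporter, in medium with 1% dialyzed FBS, exposed to compound for 16 hr at 37 C, 5% CO2. Luminescence read 30 min after ONE-Glo addition.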
# [14] = qHTS assay for small molecule agonists of the antioxidant response element (ARE) signaling pathway measured by Nrf2-dependant transcriptional activity - cell viability counter screen (AID 720653; active means well fitted curve in the direction sought with a large enough effect in the repeat runs; an effect the other way counts as inactive or inconclusive; further: on the % scale 0 is the no-effect control and ±100 the full control effect); details: ARE-bla HepG2 viability, CellTiter-Glo ATP luminescence, 16 h; max response: stronger effect = lower value
# Procedure, shortened: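 ARE-bla HepG2 cells (2,000/well) rested 5 hrs at 37C/5% CO2, then exposed to compounds in DMSO for 16 hrs. Viability was read in the same wells as intracellular ATP by luminescence, 30 min at room temperature after reagent addition.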
# [15] = qHTS assay for cell viability of HEK293 cells (AID 743288); details: ATP luminescence (CellTiter-Glo), 18 h; max response: stronger effect = lower value; further: nearly all actives have a fitted effect of over 50% in size; further: potency means the concentration at half of the fitted maximal effect; on max response: on the % scale 0 is the no-effect control and ±100 the full control effect
# Procedure, shortened: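 The Tox21 protocol used parental HEK293 cells treated for 18 h at 37 C with compounds delivered by pintool; ATP-coupled luminescence after 30 min at room temperature gave viability.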
# [16] = qHTS assay for cell viability of the p53RE-bla HCT-116 cell line (AID 743292); details: p53RE-bla HCT-116 viability, ATP luminescence, 16 h; series mostly up to 95 µM; further: on the % scale 0 is the no-effect control and ±100 the full control effect; nearly all actives have a fitted effect of over 55% in size
# Procedure, shortened: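 CellSensor p53RE-bla HCT-116 cells (4,000/well) pre-incubated 5 h at 37 C, then exposed to compounds in DMSO for 16 h at 37 C. Viability read as ATP content by CellTiter-Glo luminescence after 30 min at room temperature.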
# [17] = biological target: Peroxisome proliferator-activated receptor gamma (Homo sapiens) (UniProt P37231); experiment: qHTS assay for small molecule antagonists of peroxisome proliferator-activated receptor gamma signaling (AID 588537; active means well fitted inhibition curve with a large enough effect in the signal ratio, with a control signal flat, not every such curve was filed as active; the % refers to the signal ratio;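 further: reporter cells co-stimulated with 50 nM rosiglitazone agonist during compound treatment; % of control where 0% means no effect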); details: HEK293 PPARg-UAS-bla, beta-lactamase ratio, antagonist mode; series mostly up to 76.8 µM
# Procedure, shortened: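 PPAR-gamma-UAS-bla HEK293 cells (3000/well, 1% charcoal/dextran-stripped FBS) were preincubated 6-6.5 h at 37 C, given titrated compounds, then stimulated with 50 nM rosiglitazone for 16 h. Beta-lactamase activity was read with CCF4 dye; IC50 came from Hill fits.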
# [18] = biological target: Nuclear receptor subfamily 1 group I member 2 (Rattus norvegicus) (UniProt Q9R1A7); experiment: qHTS assay for small molecule activators of the rat pregnane X receptor (rPXR) signaling pathway (AID 651751; call rule not given here; further: 0% is about no effect); details: rPXR reporter cells, luciferase (One-Glo), 24 h
# Chain of Nuclear receptor subfamily 1 group I member 2 (Rattus norvegicus) (Q9R1A7 whole entry, looked up): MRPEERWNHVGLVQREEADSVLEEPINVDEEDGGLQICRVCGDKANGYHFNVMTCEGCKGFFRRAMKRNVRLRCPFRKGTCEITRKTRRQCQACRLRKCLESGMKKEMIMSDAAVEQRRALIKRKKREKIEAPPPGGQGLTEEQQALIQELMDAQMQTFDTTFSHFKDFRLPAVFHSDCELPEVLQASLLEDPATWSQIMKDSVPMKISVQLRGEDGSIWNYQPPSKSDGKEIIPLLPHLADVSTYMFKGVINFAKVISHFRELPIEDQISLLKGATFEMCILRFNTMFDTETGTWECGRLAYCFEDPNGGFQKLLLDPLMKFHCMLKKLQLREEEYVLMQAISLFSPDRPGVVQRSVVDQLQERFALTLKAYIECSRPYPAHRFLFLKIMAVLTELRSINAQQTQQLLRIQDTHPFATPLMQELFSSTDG
# [19] = qHTS assay for small molecule antagonists of peroxisome proliferator-activated receptor delta signaling (AID 588535); details: HEK293T PPARd-UAS-bla, beta-lactamase FRET ratio, 18 h; 460 nm channel;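 further: cells co-treated with a PPAR-delta agonist as stimulator during compound exposure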
# Procedure, shortened: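 GeneBLAzer PPAR-delta-UAS-bla HEK293T cells in medium with 2% charcoal/dextran FBS were preincubated 5 hrs at 37 C, then given compounds, incubated 18 hrs at 37 C, and read by CCF4 beta-lactamase fluorescence; IC50 from Hill fits.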
# [20] = qHTS assay for small molecule activators of the human pregnane X receptor (PXR) signaling pathway (AID 720659; call rule not given here; further: 0% is about no effect); details: DPX-2 HepG2 CYP3A4-luciferase, 24 h; series mostly up to 92.3 µM
smiles,measurement,setting,value
CC(=O)CC(=O)Nc1ccccc1C,activation,[1],2.41% (inactive)
same,outcome,[2],inactive
same,max response,[3],16.5%
same,Potency,[4],inactive
same,Potency,[5],inactive
same,max response,[6],14.1%
same,max response,[7],-30.4% (inactive)
same,activity change % (negative = inhibition),[8],7.41% (inactive)
same,activation,[9],-0.568% (inactive)
same,activation,[10],-0.183% (inactive)
same,activation,[11],3.12% (inactive)
same,max response,[12],-0.992% (inactive)
same,Potency,[13],inactive
same,max response,[14],-6.37% (inactive)
same,max response,[15],-10.9% (inactive)
same,Potency,[16],inactive
c1ccc2cc3ccccc3cc2c1,activation,[1],13.3% (inactive)
same,outcome,[2],inactive
same,Potency,[17],inactive
same,max response,[3],-12.9%
same,Potency,[4],inactive
same,Potency,[5],inactive
same,max response,[6],21.2%
same,max response,[7],-8.21% (inactive)
same,activity change % (negative = inhibition),[8],-13.8% (inactive)
same,activation,[11],1.49% (inactive)
same,max response,[12],-0.274% (inactive)
same,max response,[14],-8% (inactive)
same,max response,[15],-2.63% (inactive)
same,Potency,[16],inactive
same,max response,[18],4.65% (inactive)
C/C=C/C/C=C\CCCCCCCCOC(C)=O,max response,[19],15.9%
same,outcome,[2],inactive
same,Potency,[17],inactive
same,max response,[3],-14.4%
same,Potency,[4],inactive
same,Potency,[5],inactive
same,max response,[6],-5.66%
same,max response,[7],-0.494% (inactive)
same,activity change % (negative = inhibition),[8],-5.4% (inactive)
same,activation,[9],-0.736% (inactive)
same,activation,[10],-0.792% (inactive)
same,activation,[11],1.59% (inactive)
same,max response,[12],-1.2% (inactive)
same,Potency,[13],inactive
same,max response,[14],5.44% (inactive)
same,max response,[15],0.639% (inactive)
same,Potency,[16],inactive
same,max response,[18],0.0563% (inactive)
same,outcome,[20],inactive
Nc1ccc(N)c2c1C(=O)c1c(N)ccc(N)c1C2=O,activation,[1],0.353% (inactive)
same,outcome,[2],inactive
same,Potency,[17],inactive
same,max response,[3],-9.83%
same,Potency,[4],inactive
same,Potency,[5],inactive
same,activity change % (negative = inhibition),[8],20.4% (inactive)
same,activation,[10],7.06% (inactive)
same,activation,[11],12.2% (inactive)
same,max response,[12],7.09% (inactive)
same,max response,[14],-2.4% (inactive)
same,max response,[15],-28.2% (inactive)
same,Potency,[16],inactive
same,max response,[18],-7.59% (inactive)
same,outcome,[20],inactive
CC(=O)Nc1ccc(N=Nc2cc(C)ccc2O)cc1,activation,[1],-3.33% (inactive)
same,max response,[19],14%
same,max response,[3],3.3%
same,Potency,[4],inactive
same,Potency,[5],inactive
same,max response,[6],-4.33%
same,max response,[7],-20.6% (inactive)
same,activation,[10],-1.84% (inactive)
same,Potency,[11],4.47 µM (active)
same,max response,[12],-3.57% (inactive)
same,max response,[14],1.65% (inactive)
same,max response,[15],-16.4% (inactive)
same,Potency,[16],inactive
same,max response,[18],1.28% (inactive)
CC1(C)[C@@H]([C@@H](Br)C(Br)(Br)Br)[C@H]1C(=O)O[C@H](C#N)c1cccc(Oc2ccccc2)c1,activation,[1],-6.04% (inactive)
same,activity change % (negative = inhibition),[8],-17.9% (inactive)
same,activation,[9],11.9% (inactive)
same,activation,[11],0.917% (inactive)
same,max response,[12],-5.06% (inactive)
same,Potency,[13],inactive
same,max response,[14],-14.5% (inactive)
same,Potency,[15],50.1 µM (active)
same,Potency,[16],inactive
